Rows were chosen to be rich in hits. Some 3.1% of all compounds tested hit in one or more screens of this group.
TROY signal inh: inhibitors of TROY-dependent NF-kB signaling | Q293 LMP1-TROYcd NF-kB luciferase reporter, 4 h | inhibition, % at 10 µM | 360,000 compounds, 0.98% hits;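 active = compounds whose plate-normalised and pattern-corrected inhibition of the luciferase reporter signal at the single screening dose is 50% or more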
EWS-Fli inh: inhibitors of EWS/Fli oncoprotein transcriptional activity. A673 NR0B1-luciferase reporter, viability-normalised. inhibition, % at 12.6 µM. 350,000 compounds, 0.67% hits;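 active = mean inhibition of at least 50% after viability correction, with every replicate also passing that limit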;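 also: firefly luciferase signal divided by Alamar Blue viability fluorescence both relative to DMSO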
LMP1 NFkB inh: Epstein-Barr LMP1 NF-kappaB reporter inhibition. LMP1-induced NF-kappaB luciferase reporter cells, luminescence. AID 504558. inhibition, % at 12.5 µM. 350,000 compounds, 0.69% hits; in the data active = inhibition above about 41%;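 also: 0% = neutral control wells and 100% = reference inhibitor control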
PAX8 reporter: lowers PAX8-driven luciferase in RMG-I cells; inhibition, % at 12.6 µM; AID 652154; 360,000 compounds, 1.2% hits; RMG-I TPO-luciferase reporter, SteadyGlo, 24 h;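 active = mean replicate inhibition at least 60% with every replicate also reaching 60%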;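 also: luciferase light reporting Pax8 driven TPO promoter activity; plate controls were median of neutral control wells for no effect and mitoxantrone controls for full effect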
TWEAK Fn14 block: inhibitors of TWEAK-Fn14 interaction signaling. TWEAK-stimulated Fn14 reporter cells, luciferase luminescence, 8 h. inhibition, % at 10 µM. 360,000 compounds, 2% hits. AID 1159606; in the data active = inhibition above about 50%
LGR2 inh: Drosophila LGR2 receptor signaling inhibition. HEK293 LGR2, CRE-luciferase, bursicon-stimulated, 4 h. inhibition, % at 9.99 µM. 380,000 compounds, 0.35% hits;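 active = drop in luminescence signal, shown as inhibition above about 50% in the replicate tests, limit read from the data, passing the limit was not always enough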;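 also: agonist challenge used bursicon conditioned medium at about half maximal strength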
* marks the source's active call; other numbers are inactive results; nt = no result given; ! = not active in a repeat.

SMILES | TROY signal inh | EWS-Fli inh | LMP1 NFkB inh | PAX8 reporter | TWEAK Fn14 block | LGR2 inh
CC[C@@H](C)[C@H](CNC)NC[C@@H](Cc1cccc2ccccc12)NCCc1cccc(C(F)(F)F)c1 | -9 | 45 | -6 | 103* | -56 | 14
CC1(C)CC(=O)C2=C(C1)OC1=C(C(=O)CC(C)(C)C1)C2c1cc([N+](=O)[O-])cc([N+](=O)[O-])c1O | 31 | 3 | -4 | 6 | 7 | 4
O=C(CCN1C(=O)C2C3C=CC(C3)C2C1=O)N1CCN(c2ccccc2F)CC1 (stereo unspecified) | -9 | nt | 10 | nt | -12 | nt
CCC(=O)N1CCN(c2ccc(NC(=O)c3ccco3)cc2Cl)CC1 | -19 | nt | -4 | -17 | -36 | -2
Oc1cccc2cc(Nc3ccccc3)cnc12 | 14 | 41 | nt | 94* | 100* | -3
CN1CCN(C(=O)[C@H]2[C@H](CO)[C@H]3Cn4c(cccc4=O)[C@H]3N2Cc2ccccc2F)CC1 | nt | -2 | nt | nt | nt | 8
Cc1ccc2cc(C)c3nnc(SCC(=O)NCc4ccco4)n3c2c1 | -13 | -9 | 17 | nt | 52* | 7
CN1C(=O)CC(c2ccco2)Sc2ccccc21 (stereo unspecified) | -32 | nt | -3 | nt | 2 | -30
CCCC#Cc1ccc2c(c1)O[C@@H](CN(C)CC1CCOCC1)[C@@H](C)CN([C@@H](C)CO)S2(=O)=O | nt | 8 | nt | 0 | nt | -4
CC1CCN(C(=O)c2ccc(S(=O)(=O)Cc3ccccc3F)c([N+](=O)[O-])c2)CC1 | 16 | 4 | 12 | -2 | 63* | 39
C=C1CC2C3CC[C@@]4(OCOC45COCO5)[C@@]3(C)C(O)CC2[C@@]2(C)CCC(=O)C=C12 (stereo partly specified) | 3 | nt | 7 | 64* | 14 | 1
O=C(Nc1ccccc1F)N[C@H]1C=C[C@@H](CC(=O)N2CCCCC2)O[C@@H]1CO | nt | -3 | nt | -7 | nt | -7
N/C(=N\OC(=O)c1cc([N+](=O)[O-])ccc1Cl)c1ccccn1 | 1 | -6 | 3 | 3 | 1 | -22
C[C@@H]1CCCCO[C@H](CN(C)Cc2ccc(C(F)(F)F)cc2)[C@H](C)CN([C@@H](C)CO)C(=O)c2cc(NC(=O)Cc3ccccc3)ccc2O1 | 28 | 14 | -5 | 65*! | 15 | 32
Cc1ccc(-n2c(O)c(/C=C3/C(c4ccccc4)=Nc4ccccc43)c(=O)[nH]c2=O)cc1 | -23 | nt | -12 | -8 | 71* | 5
COCC(=O)Nc1ccc2c(c1)C(=O)N(C)[C@@H]1CC[C@H](CC(=O)NCCc3ccccc3)O[C@H]1CO2 | nt | -4 | nt | 14 | nt | 3
O=C(c1cccnc1)N1C[C@H]2[C@@H](c3ccccc31)[C@H](CO)N2C(=O)Nc1ccccc1F | nt | -53 | nt | -3 | nt | -2
O=C(CSc1nnc(NC(=O)c2ccccc2)s1)NCc1ccco1 | -12 | nt | 7 | -46 | 21 | 0
COc1ccc(OCc2cccc(C(=O)Nn3cc([N+](=O)[O-])cn3)c2)cc1 | -26 | nt | 83* | 93* | -8 | 99*
O=C(Nc1ccc(F)cc1)N1C[C@H]2[C@@H](c3ccccc31)[C@H](CO)N2C(=O)c1ccccc1 | nt | 0 | nt | -50 | nt | -10
Cc1ccccc1N1C(=O)C(Cl)=C(N2CCOCC2)C1=O | 2 | 7 | 1 | 22 | 6 | 0
COc1ccc2cc3cc(C(=O)N4CCN(Cc5ccc6c(c5)OCO6)CC4)oc3nc2c1 | 54* | nt | 2 | nt | 40 | nt
COC(=O)c1ccc(CN2C(=O)NC3(CCCCC3C)C2=O)o1 (stereo unspecified) | nt | nt | 2 | nt | 53* | nt
COc1ccccc1S(=O)(=O)N(C)C[C@@H]1Oc2cc(C#CCC(C)C)ccc2S(=O)(=O)N([C@H](C)CO)C[C@H]1C | nt | 33 | nt | nt | nt | 16
COc1ccc(S(=O)(=O)N2CCOCC2)cc1NC(=O)COC(=O)C1COc2ccccc2O1 (stereo unspecified) | 69* | 5 | 2 | 8 | 43 | 8
SMILES | TROY signal inh | EWS-Fli inh | LMP1 NFkB inh | PAX8 reporter | TWEAK Fn14 block | LGR2 inh
CC(=O)c1ccc(Nc2cc(C)nc3c(C)cc(C)cc23)cc1 | -7 | 16 | -20 | 20 | -3 | 99*
CC(C)c1ccc(/C=N/NC(=O)c2ccccn2)cc1 | 46 | 28 | 30 | -15 | 77* | 75*
CN(C)CCCN(C(=O)CCOc1ccccc1)c1nc2c(F)cccc2s1 | 21 | 15 | 34 | 87* | 33 | 16
CCC(C)c1ccc(S(=O)(=O)N2CCN(C(C)C(=O)NC3CCCC3)CC2)cc1 (stereo unspecified) | -18 | 9 | -5 | 3 | 87* | 2
C[C@H](CO)N1C[C@H](C)[C@@H](CN(C)S(=O)(=O)c2ccccc2)Oc2ccc(NS(=O)(=O)c3ccc(Cl)cc3)cc2C1=O | nt | -7 | nt | -17 | nt | 0
C[C@@H]1CCCCO[C@H](CN(C)C(=O)Nc2ccc(F)cc2)[C@H](C)CN([C@H](C)CO)C(=O)c2cc(NC(=O)c3ccccc3)ccc2O1 | nt | 12 | nt | -6 | nt | 20
O=C(O)C1CCC(=O)N1Cc1ccc(F)cc1 (stereo unspecified) | 7 | 1 | -5 | nt | 50* | 1
CC(=O)OCC(=O)[C@@]1(O)CC[C@H]2[C@@H]3CCC4=CC(=O)CC[C@]4(C)[C@H]3[C@@H](O)C[C@@]21C | 17 | 5 | 86*! | 10 | 1 | -27
COC(=O)c1ccccc1NC(=O)c1ccco1 | 9 | nt | 3 | nt | -3 | -4
COc1cccc(C(=O)Nc2ccc3c(c2)OC[C@@H](C)N(CCc2ccccc2)C[C@@H](C)[C@H](OC)CN(C)C3=O)c1 | nt | -1 | nt | 68* | nt | -4
Nc1ccc2c(c1)CC(=O)c1ccccc1S2 | -51 | -28 | 6 | 93* | 16 | nt
Cn1nnnc1Sc1ncnc2scc(-c3ccc(C#N)cc3)c12 | 46 | 21 | 57* | 72* | 83* | 88*
CS(=O)(=O)c1ccc(C(=O)OCC(=O)NC(=O)C2COc3ccccc3O2)cc1[N+](=O)[O-] (stereo unspecified) | 8 | 5 | -26 | 14 | 55* | 12
O=C(C[C@H]1CC[C@H](NC(=O)C2CCC2)[C@H](CO)O1)NCC1CC1 | nt | -1 | nt | -4 | nt | 6
Cn1c(=O)c(C(=O)NNC(=O)c2ccc(Br)cc2)c(O)c2ccccc21 | 21 | 17 | -4 | 64* | 42 | 7
CO[C@H]1CN(C)C(=O)c2cc(NC(=O)c3cnccn3)ccc2OC[C@H](C)N(CC2CC2)C[C@@H]1C | nt | -10 | nt | nt | nt | 3
CCN(CC)c1ccc(N=C2C(=O)Nc3ccccc32)cc1 | 28 | 14 | 30 | -2 | 52* | -28
COc1ccc(-c2ccc(N3C(c4cc(OC)cc(OC)c4)=Cc4ccc(OC)cc4C3CC(C)=O)cc2)cc1 (stereo unspecified) | -11 | 0 | nt | 63* | 6 | -19
COc1ccc(NC(=O)N(C)C[C@@H]2OCCCC[C@@H](C)Oc3ccc(NC(=O)Nc4c(C)noc4C)cc3C(=O)N([C@H](C)CO)C[C@H]2C)cc1 | nt | 0 | nt | -15 | nt | 15
N#Cc1cnc(Nc2nc3ccccc3o2)nc1-c1ccccc1 | 7 | nt | -13 | nt | -3 | nt
CC(C)(C)n1ncc2c(=O)n(CC(=O)Nc3ccc(Cl)cc3)cnc21 | 5 | nt | 4 | nt | -7 | -3

Screening data deposited in PubChem by several laboratories.
